# From PubChem BioAssay (NCI)
# Compounds without any hit were thinned out: in the full panel of roughly 79,000, 15% have a hit. A number with no mark means an inactive call. Active and inactive are the calls of the source. Cut-off read from the data, not from the text of the source: active = growth inhibition above about 70%; inactive = the rest.
# Experiments:
# [1] = NCI Yeast Anticancer Drug Screen. Data for the mlh1 strain (AID 171);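 note: 0% = growth of vehicle-treated control cultures of the same strain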; conditions: S. cerevisiae mlh1 strain growth inhibition, hits give high values
# In short: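 Compounds are applied to a genetically altered yeast strain, and its growth is compared with that of vehicle-treated cultures to give percent inhibition.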
# [2] = NCI Yeast Anticancer Drug Screen. Data for the sgs1 strain (AID 173);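 note: 0% = growth of vehicle-only control cultures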; conditions: S. cerevisiae sgs1 mutant, hits give high values
# In short: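 Compounds applied to genetically altered yeast; growth compared with vehicle-treated cultures to give % inhibition.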
# [3] = NCI Yeast Anticancer Drug Screen. Data for the mlh1 rad18 strain (AID 175); conditions: S. cerevisiae mlh1 rad18 strain growth inhibition, hits give high values
# In short: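 Cells of a genetically altered yeast strain, deficient in DNA damage repair, were treated with compound. Their growth was then compared with that of vehicle-treated cultures to give inhibition.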
# [4] = NCI Yeast Anticancer Drug Screen. Data for the rad52 strain (AID 147);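 note: 0% = growth of vehicle-treated control cultures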; conditions: S. cerevisiae rad52 mutant growth inhibition, hits give high values
# In short: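 DNA repair-defective yeast; compound exposure; growth scored against vehicle controls.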
# [5] = NCI Yeast Anticancer Drug Screen. Data for the wt1 strain (AID 149);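 note: 0% = growth of vehicle-treated wt1 cultures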; conditions: S. cerevisiae wt1 strain (SPY 50644) growth inhibition, hits give high values
# In short: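 wt1 yeast, compound-treated; % growth inhibition vs vehicle control.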
# [6] = NCI Yeast Anticancer Drug Screen. Data for the rad50EPP+ strain (AID 151);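 note: 0% = growth of vehicle-treated control cultures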; conditions: S. cerevisiae rad50 mutant strain, hits give high values
# In short: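 rad50EPP+ yeast treated with test compounds. Readout: growth vs vehicle control.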
# [7] = NCI Yeast Anticancer Drug Screen. Data for the mgt1 strain (AID 153); conditions: S. cerevisiae mgt1 mutant growth inhibition, hits give high values
# In short: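 Growth inhibition relative to vehicle controls was scored for the mgt1 yeast strain after compound exposure.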
# [8] = NCI Yeast Anticancer Drug Screen. Data for the rad50 strain (AID 155);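 note: 0% = growth of vehicle-only cultures of the same strain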; conditions: S. cerevisiae rad50 strain growth inhibition, hits give high values
# In short: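 Genetically altered yeast (DNA repair pathway); compound treatment; growth inhibition vs vehicle ctrl.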
# [9] = NCI Yeast Anticancer Drug Screen. Data for the mec2-1 strain (AID 157); conditions: S. cerevisiae mec2-1 strain, hits give high values
# In short: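 Growth inhibition is read against vehicle-treated controls after compound exposure of the mec2-1 yeast strain, which is defective in DNA damage repair or cell cycle control.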
# [10] = NCI Yeast Anticancer Drug Screen. Data for the rad14 strain (AID 159);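 note: 0% = growth of vehicle-treated control cultures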; conditions: S. cerevisiae rad14 strain growth inhibition, hits give high values
# In short: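 Test compounds were applied to a repair-deficient yeast strain. Its growth was then compared with that of cultures given vehicle alone, and inhibition was expressed relative to those controls.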
# [11] = NCI Yeast Anticancer Drug Screen. Data for the sgs1 mgt1 strain (AID 161);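 note: 0% = growth of cultures given vehicle only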; conditions: S. cerevisiae sgs1 mgt1 strain, hits give high values
# In short: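 Percent growth inhibition was derived by comparing compound-exposed mutant yeast with vehicle-exposed cultures. The strain carries alterations in DNA damage repair.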
# [12] = NCI Yeast Anticancer Drug Screen. Data for the cln2 rad14 strain (AID 165);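 note: 0% = growth equal to vehicle treated cultures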; conditions: S. cerevisiae cln2 rad14 strain, hits give high values
# In short: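 Growth inhibition, relative to vehicle-treated controls, is the read-out. The test organism is a yeast strain with defined genetic alterations, cln2 rad14.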
# [13] = NCI Yeast Anticancer Drug Screen. Data for the bub3 strain (AID 167); conditions: S. cerevisiae bub3 mutant strain, hits give high values
# In short: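 Yeast carrying a defined mutation is treated with each compound, and growth is compared with that of vehicle-exposed cells to give inhibition.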
# [14] = NCI Yeast Anticancer Drug Screen. Data for the wt2 strain (AID 169);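 note: 0% = growth of vehicle-treated yeast cultures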; conditions: S. cerevisiae wt2 strain growth inhibition, hits give high values
# In short: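 Compound exposure of yeast; growth compared with vehicle controls; inhibition reported.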
# [15] = NCI Yeast Anticancer Drug Screen. Data for the rad18 strain (AID 177); conditions: S. cerevisiae rad18 mutant growth inhibition, hits give high values
# In short: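 Compounds are applied to a repair-deficient yeast strain, and growth is compared with that of vehicle-treated cultures to give percent inhibition.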
# [16] = at 5.0 µM (retest, dose inferred, filed as 0.5)
# [17] = at 50.0 µM (retest, dose inferred, filed as 5.0)
compound,measurement,setting,value
O=C(c1ccccc1)C1C(c2ccccc2[N+](=O)[O-])N1C1CCCCC1 (stereo unspecified),growth inhibition,[1]; at 1.2 µM,4%
same,growth inhibition,[1]; at 3.7 µM,8%
same,growth inhibition,[1]; at 11.0 µM,19%
same,growth inhibition,[1]; at 33.0 µM,45%
same,growth inhibition,[1]; at 100.0 µM,90% (active)
same,growth inhibition,[2]; at 1.2 µM,9%
same,growth inhibition,[2]; at 3.7 µM,21%
same,growth inhibition,[2]; at 11.0 µM,52%
same,growth inhibition,[2]; at 33.0 µM,85% (active)
same,growth inhibition,[2]; at 100.0 µM,91% (active)
same,growth inhibition,[3]; [16],0%
same,growth inhibition,[3]; [17],80% (active)
same,growth inhibition,[3]; at 50.0 µM,96.2% (active)
CO[C@H](/C(C)=C/C=C/C(C)=C/c1coc(C)n1)[C@H](C)[C@H]1C[C@@H](O)[C@@]2(C)O[C@H]2/C=C/[C@@H](C)[C@@H]2C[C@@H](CC(=O)O2)C[C@H]2O[C@@H]2C(=O)O1,growth inhibition,[4]; at 1.2 µM,6%
same,growth inhibition,[4]; at 3.7 µM,-2%
same,growth inhibition,[4]; at 11.0 µM,14%
same,growth inhibition,[4]; at 33.0 µM,17%
same,growth inhibition,[4]; at 100.0 µM,93% (active)
same,growth inhibition,[5]; at 1.2 µM,7%
same,growth inhibition,[5]; at 3.7 µM,-2%
same,growth inhibition,[5]; at 11.0 µM,2%
same,growth inhibition,[5]; at 33.0 µM,15%
same,growth inhibition,[5]; at 100.0 µM,93% (active)
same,growth inhibition,[6]; at 1.2 µM,-17%
same,growth inhibition,[6]; at 3.7 µM,-9%
same,growth inhibition,[6]; at 11.0 µM,-21%
same,growth inhibition,[6]; at 33.0 µM,-8%
same,growth inhibition,[6]; at 100.0 µM,-23%
same,growth inhibition,[7]; at 1.2 µM,-4%
same,growth inhibition,[7]; at 3.7 µM,-14%
same,growth inhibition,[7]; at 11.0 µM,-6%
same,growth inhibition,[7]; at 33.0 µM,24%
same,growth inhibition,[7]; at 100.0 µM,94% (active)
same,growth inhibition,[8]; at 1.2 µM,-6%
same,growth inhibition,[8]; at 3.7 µM,-15%
same,growth inhibition,[8]; [16],-9%
same,growth inhibition,[8]; at 11.0 µM,-26%
same,growth inhibition,[8]; at 33.0 µM,4%
same,growth inhibition,[8]; [17],89% (active)
same,growth inhibition,[8]; at 50.0 µM,39.1%
same,growth inhibition,[8]; at 100.0 µM,93% (active)
same,growth inhibition,[9]; at 1.2 µM,-9%
same,growth inhibition,[9]; at 3.7 µM,-5%
same,growth inhibition,[9]; [16],-9%
same,growth inhibition,[9]; at 11.0 µM,-16%
same,growth inhibition,[9]; at 33.0 µM,16%
same,growth inhibition,[9]; [17],93% (active)
same,growth inhibition,[9]; at 50.0 µM,49.2%
same,growth inhibition,[9]; at 100.0 µM,93% (active)
same,growth inhibition,[10]; at 1.2 µM,-28%
same,growth inhibition,[10]; at 3.7 µM,-17%
same,growth inhibition,[10]; at 11.0 µM,-8%
same,growth inhibition,[10]; at 33.0 µM,-8%
same,growth inhibition,[10]; at 100.0 µM,91% (active)
same,growth inhibition,[11]; [16],15%
same,growth inhibition,[11]; [17],91% (active)
same,growth inhibition,[11]; at 50.0 µM,20.6%
same,growth inhibition,[12]; [16],8%
same,growth inhibition,[12]; [17],54%
same,growth inhibition,[12]; at 50.0 µM,19.4%
same,growth inhibition,[13]; at 1.2 µM,-19%
same,growth inhibition,[13]; at 3.7 µM,-10%
same,growth inhibition,[13]; [16],37%
same,growth inhibition,[13]; at 11.0 µM,9%
same,growth inhibition,[13]; at 33.0 µM,89% (active)
same,growth inhibition,[13]; [17],95% (active)
same,growth inhibition,[13]; at 50.0 µM,83.3% (active)
same,growth inhibition,[13]; at 100.0 µM,96% (active)
same,growth inhibition,[14]; at 1.2 µM,-12%
same,growth inhibition,[14]; at 3.7 µM,-4%
same,growth inhibition,[14]; at 11.0 µM,-6%
same,growth inhibition,[14]; at 33.0 µM,81% (active)
same,growth inhibition,[14]; at 100.0 µM,92% (active)
same,growth inhibition,[1]; at 1.2 µM,10%
same,growth inhibition,[1]; at 3.7 µM,7%
same,growth inhibition,[1]; at 11.0 µM,11%
same,growth inhibition,[1]; at 33.0 µM,44%
same,growth inhibition,[1]; at 100.0 µM,94% (active)
same,growth inhibition,[2]; at 1.2 µM,1%
same,growth inhibition,[2]; at 3.7 µM,2%
same,growth inhibition,[2]; at 11.0 µM,-6%
same,growth inhibition,[2]; at 33.0 µM,8%
same,growth inhibition,[2]; at 100.0 µM,91% (active)
same,growth inhibition,[3]; [16],-9%
same,growth inhibition,[3]; [17],89% (active)
same,growth inhibition,[3]; at 50.0 µM,33.4%
same,growth inhibition,[15]; at 1.2 µM,0%
same,growth inhibition,[15]; at 3.7 µM,-12%
same,growth inhibition,[15]; at 11.0 µM,-14%
same,growth inhibition,[15]; at 33.0 µM,6%
same,growth inhibition,[15]; at 100.0 µM,92% (active)
